This note sets out measurements from PubChem BioAssay (NCI).

This is part of a sample that, as a whole, favours compounds with a hit. Of some 83,000 tested, about 20% had one in any assay.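 96-well plates, one dose, 48 hours. Percent growth reported; active if below 10.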 A number with no mark means an inactive call. The source made the active and inactive calls.

What all share (test): NCI-60 one-dose screen, 48 h (100 = growth as untreated, 0 = no growth, -100 = all killed)
Common to all, as to details: 10 µM unless noted

Assay [1] relates to HCT-15 colon.
Assay [2] concerns HT29 colon.
The test system of assay [3] is SNB-75 CNS.
The subject of assay [4] is SNB-19 CNS.
Assay [5] relates to U251 CNS.
Assay [6] relates to PC-3 prostate.
Assay [7] concerns SK-MEL-5 melanoma.
For assay [8], the system named is UACC-62 melanoma.
The subject of assay [9] is LOX IMVI melanoma.
In assay [10] the test system is SK-MEL-28 melanoma.
Assay [11] deals with SK-MEL-2 melanoma.
Assay [12] concerns EKVX NSCLC.
Assay [13] deals with SN12C renal.
Assay [14] concerns UO-31 renal.
The test system of assay [15] is TK-10 renal.
In assay [16] the test system is ACHN renal.
The subject of assay [17] is CAKI-1 renal.
Assay [18] relates to A498 renal.
In assay [19] the test system is CCRF-CEM leukemia.
Assay [20] deals with MOLT-4 leukemia.

In the case of `CCCCSC1=C(Cl)CN(c2ccccc2)C1=O`, the growth in assay [1] was 101%; in [2], 114%; in assay [3] it was 105%; in [4], 101%; in assay [5] it was 99.6%; in assay [6], 103%. Also, the growth is 101% in assay [7]; 95.7% in [8]; 36.4% in assay [9]; 101% in assay [10]; 121% in assay [11]; 97.8% in assay [12]. Also, the growth in assay [13] is 94.6%; in [14] it was 92.2%; in assay [15] it was 134%; in assay [16], 106%; in assay [17], 94%; in assay [18], 108%. The growth in assay [19] is 117%; in assay [20] it was 105%.

As to `CNCCN(C)c1ccc(Nc2cc(NC3CC3)n3ncc(C#N)c3n2)cc1NC(C)=O`, the growth in assay [1] is 9.77% (active); in [2], 16.4%; in [3], -24.3% (active); in assay [4] it was 10.1%; in [5], 5.12% (active); in assay [6], 10.7%. The growth is -1.54% (active) in [7]; -24.9% (active) in assay [8]; -25.7% (active) in assay [9]; 13% in assay [10]; -20.4% (active) in assay [11]; 7.67% (active) in assay [12]. In addition, the growth is 22.4% in assay [13]; 6.68% (active) in assay [14]; -29.9% (active) in assay [15]; 15.1% in assay [16]; -36.6% (active) in [17]; -36.5% (active) in assay [18]. The figures for the growth in assay [19] and in assay [20] were 13.2% and 8.27% (active), respectively.

On to `CN(C)c1cccc2c(S(=O)(=O)Nc3cccc(-c4csc(NC(=O)CCCCCN5CCN(CCO)CC5)n4)c3)cccc12`, for which the growth was 90.6% in assay [1]; 17% in assay [2]; 80.1% in assay [3]; 87.9% in assay [4]; 70.2% in [5]; 72.3% in assay [6]. Besides, the growth in assay [7] was 79.2%; in assay [8] it was 94.1%; in assay [9] it was 12.9%; in assay [10] it was -7.14% (active); in assay [11], 99.7%; in [12] it was 85%. For the same compound, the growth in assay [13] is 80.1%; in [14], 86.4%; in assay [15] it was 120%; in [16], 96.9%; in assay [17], 86.1%; in [18] it was 101%. The growth was 72.8% in [19] and 47.5% in assay [20].

Regarding `CN(C)CC(=O)Nc1nc(-c2cccc(NS(=O)(=O)c3cccc4c(N(C)C)cccc34)c2)cs1`, the growth was 75.8% in assay [1]; 94.3% in [2]; 95.6% in [3]; 88.8% in assay [4]; 83.4% in assay [5]; 72% in [6]. For the same compound, the growth in assay [7] was 63.4%; in assay [8], 72.5%; in assay [9] it was 95.3%; in [10], 104%; in assay [11] it was 94.1%; in assay [12], 68.9%. The growth in assay [13] was 75.3%; in [14], 70.4%; in [15], 107%; in assay [16], 88.2%; in assay [17], 78.8%; in assay [18], 101%. For the same compound, the growth was 83.7% in assay [19] and 80.4% in [20].

`NCCNC(=O)c1cccc(COc2ccccc2NC(=O)c2cc(Br)c(Br)[nH]2)c1`: the growth in [1] was 72.7%; in assay [2] it was 101%; in assay [3], 94.1%; in assay [4], 71.1%; in assay [5], 77.5%; in assay [6], 82.1%. For the same compound, the growth in assay [7] is 98.9%; in [8], 96.8%; in [9], -30.8% (active); in [10], 102%; in assay [11], 101%; in assay [12], 89.9%. Besides, the growth is 92.6% in assay [13]; 90% in [14]; 89% in assay [15]; 101% in assay [16]; 90.1% in [17]; 81.1% in assay [18]. The figures for the growth in assay [19] and in assay [20] were 17.9% and 68.7%, respectively.

Take `O=C1/C(=C/c2cc(F)cc(F)c2)Cc2cc3c(cc21)OCO3`: the growth in assay [1] was 27.2%; in [2], 22.1%; in assay [3] it was 6.56% (active); in assay [4], 49.7%; in assay [5] it was 43.4%; in assay [6] it was 25.3%. Moreover, the growth in assay [7] is 23.6%; in assay [8], 24.3%; in assay [9], 38.5%; in assay [10] it was 57.8%; in assay [11], 44.3%; in assay [12], 73.5%. Moreover, the growth in assay [13] is 45.7%; in assay [14], 41.3%; in assay [15], 99.4%; in assay [16] it was 43.9%; in [17] it was 29.1%; in [18] it was 20.2%. Also, the values for the growth in assay [19] and in assay [20] were 56.1% and 43.3%, respectively.

Turning to `CN1CCN(c2ccc(Nc3nc(NCCNS(=O)(=O)c4ccc5ccccc5c4)c4sccc4n3)cc2)CC1`, the growth in assay [1] was 7.96% (active); in assay [2], 8.55% (active); in [3], 78%; in assay [4] it was 90.6%; in assay [5], 13.4%; in [6] it was 76%. Also, the growth was 86.1% in assay [7]; 66.5% in [8]; -77.3% (active) in assay [9]; 74.4% in assay [10]; 103% in assay [11]; 86.2% in assay [12]. Moreover, the growth in [13] is 79.6%; in [14], 68.9%; in assay [15], 127%; in [16] it was 86.8%; in assay [17], 69.5%; in assay [18] it was 86.9%. Also, the values for the growth in [19] and in assay [20] were 41.9% and 41.6%, respectively.

Consider `CCCCOc1ccc(S(=O)(=O)N2CCN(c3nc(C)cc(N4CCOCC4)n3)CC2)cc1`, for which the growth is 5.32% (active) in [1]; -35.5% (active) in assay [2]; 2.51% (active) in assay [3]; 62.6% in [4]; 18.8% in [5]; 36.4% in [6]. Further, the growth in assay [7] was 84%; in assay [8], -23.6% (active); in assay [9], -71.5% (active); in assay [10], -2.33% (active); in assay [11] it was -8.8% (active); in [12], 39.9%. Besides, the growth was 40.4% in assay [13]; 17.4% in [14]; 33.6% in assay [15]; 15.3% in assay [16]; 19.8% in assay [17]; 37.1% in assay [18]. Moreover, the figures for the growth in assay [19] and in [20] were 60.3% and 26.1%, respectively.

As for `NC1C2CCC1CN(c1cnc(C(=O)Nc3cc(F)cc4cccnc34)cn1)C2` (stereo not given), the growth in assay [1] is 6.16% (active); in [2], 22.7%; in assay [3] it was 46.4%; in assay [4], 69.7%; in assay [5] it was 60.1%; in [6] it was 61.4%. In addition, the growth in [7] was 93.2%; in [8], 78.9%; in [9] it was 26.3%; in assay [10], 63.5%; in [11] it was 101%; in assay [12], 71.2%. In addition, the growth in [13] was 56.1%; in assay [14], 34.9%; in [15], 91.2%; in assay [16], 28.3%; in assay [17], 38.5%; in [18], 72.8%. The growth in [19] is 25%; in assay [20], 16.3%.

In the case of `CC(=O)C1=C(C)NC(NNc2ccccc2)=NC1c1ccc([N+](=O)[O-])cc1` (stereo not given), the growth in [1] is 67.9%; in assay [2], 96.5%; in assay [3] it was 102%; in assay [4], 87.8%; in [5] it was 93.1%; in assay [6], 79.3%. The growth in assay [7] is 98.7%; in [8], 52.8%; in assay [9], 77.1%; in [10], 102%; in [11], 102%; in assay [12] it was 80%. In addition, the growth in assay [13] is 98.8%; in [14], 73.3%; in [15], 109%; in assay [16] it was 76%; in assay [17], 43.3%; in assay [18] it was 91.9%. For the same compound, the growth in [19] was 89.7%; in assay [20], 82.6%.

In the case of `O=C(Nc1cc(C(F)(F)F)cc(C(F)(F)F)c1)Nc1ccc2oc(=O)ccc2c1`, the growth in [1] was 10.5%; in assay [2], 10.5%; in assay [3], 15.1%; in assay [4] it was 13.6%; in assay [5], 14.6%; in assay [6], 3.96% (active). Moreover, the growth in assay [7] is -90.6% (active); in assay [8], 14%; in [9], -43.1% (active); in [10], 34.8%; in assay [11] it was -18.5% (active); in [12] it was 9.09% (active). The growth in [13] was -7.21% (active); in assay [14] it was 1.64% (active); in [15], 16.1%; in assay [16] it was -3.53% (active); in assay [17] it was 1.47% (active); in assay [18], -1.96% (active). The growth in assay [19] was 17.5%; in assay [20], 19.7%.

As for `COc1cc(NC(=O)Nc2cccc(-c3cc(=O)c4c(OC)c(OC)c(OC)cc4o3)c2)cc(OC)c1OC`, the growth was 32.7% in [1]; 46% in assay [2]; -0.583% (active) in assay [3]; 46.9% in assay [4]; 27.5% in assay [5]; 44.8% in assay [6]. In addition, the growth in [7] is 43%; in assay [8], 48.4%; in [9], 24.7%; in assay [10] it was 53.5%; in assay [11], 49.3%; in assay [12], 62.2%. In addition, the growth in assay [13] is 38.5%; in assay [14], 24.7%; in assay [15], 64.9%; in assay [16] it was 56.1%; in [17] it was 35.4%; in [18] it was 19.1%. Also, the figures for the growth in [19] and in [20] were 35.4% and 32.1%, respectively.

`Fc1cc(F)cc(NNC(=S)c2ccccc2)c1`: the growth in [1] is 28.2%; in assay [2] it was 101%; in assay [3] it was 70.9%; in assay [4] it was 61.7%; in assay [5] it was 28.9%; in assay [6], 22%. The growth is 46.2% in assay [7]; 31.8% in [8]; 44.8% in assay [9]; 48.9% in assay [10]; 76% in assay [11]; 39.7% in [12]. Further, the growth in assay [13] was 9.96% (active); in [14], 26.4%; in [15], 92.3%; in assay [16] it was 55.4%; in assay [17], 56.2%; in assay [18], 14.4%. Besides, the growth in assay [19] was 24.2%; in assay [20], 25.1%.

For the compound `O=C(CSc1nnc(-c2cccs2)n1-c1ccccc1)Nc1ccccc1`, the growth in assay [1] was 80.3%; in assay [2], 91.1%; in assay [3], -0.436% (active); in assay [4] it was 54.1%; in [5], 84.3%; in [6], 83%. In addition, the growth is 80.1% in assay [7]; 67.7% in assay [8]; 71.9% in assay [9]; 76.9% in assay [10]; 108% in assay [11]; 76.7% in [12]. The growth in assay [13] was 83.5%; in assay [14], 64.4%; in assay [15] it was 105%; in [16] it was 59.6%; in assay [17] it was 63.6%; in assay [18], 84.9%. The growth was 93.7% in [19] and 93.6% in assay [20].
